G9a block: G9a (human) methyltransferase inhibition. Q96KQ7. G9a H3K9 monomethylation, AlphaScreen, 2 h. Potency, µM (highest dose often 102 µM), for the others: top-dose activity, negative = inhibition, usual class: inhibitors. 8.8% of 350,000 active. AID 504332; also: potency is read from the fitted curve at half-maximal effect; % is scaled to controls: 0 for no effect and ±100 for the full control effect; nearly all actives have a fitted effect of over 75% in size
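Step 1: enzyme (final 20 nM) with compound, 15 min RT. Step 2: substrate peptide 500 nM and SAM 20 uM, 2 h RT. Step 3: anti-H3K9me1 antibody and AlphaScreen beads, 10 min, then plate read.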
BAZ2B block: blocks human BAZ2B. Q9UIF8. AlphaScreen BAZ2B-H3K14Ac peptide displacement. Potency, µM (series often up to 114 µM), for the others: at the top dose activity change, negative = inhibition, actives largely listed as inhibitors. 4.4% of 360,000 active; also: potency is read from the fitted curve at half-maximal effect; % is scaled to controls: 0 for no effect and ±100 for the full control effect; nearly all actives have a fitted effect of over 60% in size
Target sequence (Q9UIF8 whole entry, looked up): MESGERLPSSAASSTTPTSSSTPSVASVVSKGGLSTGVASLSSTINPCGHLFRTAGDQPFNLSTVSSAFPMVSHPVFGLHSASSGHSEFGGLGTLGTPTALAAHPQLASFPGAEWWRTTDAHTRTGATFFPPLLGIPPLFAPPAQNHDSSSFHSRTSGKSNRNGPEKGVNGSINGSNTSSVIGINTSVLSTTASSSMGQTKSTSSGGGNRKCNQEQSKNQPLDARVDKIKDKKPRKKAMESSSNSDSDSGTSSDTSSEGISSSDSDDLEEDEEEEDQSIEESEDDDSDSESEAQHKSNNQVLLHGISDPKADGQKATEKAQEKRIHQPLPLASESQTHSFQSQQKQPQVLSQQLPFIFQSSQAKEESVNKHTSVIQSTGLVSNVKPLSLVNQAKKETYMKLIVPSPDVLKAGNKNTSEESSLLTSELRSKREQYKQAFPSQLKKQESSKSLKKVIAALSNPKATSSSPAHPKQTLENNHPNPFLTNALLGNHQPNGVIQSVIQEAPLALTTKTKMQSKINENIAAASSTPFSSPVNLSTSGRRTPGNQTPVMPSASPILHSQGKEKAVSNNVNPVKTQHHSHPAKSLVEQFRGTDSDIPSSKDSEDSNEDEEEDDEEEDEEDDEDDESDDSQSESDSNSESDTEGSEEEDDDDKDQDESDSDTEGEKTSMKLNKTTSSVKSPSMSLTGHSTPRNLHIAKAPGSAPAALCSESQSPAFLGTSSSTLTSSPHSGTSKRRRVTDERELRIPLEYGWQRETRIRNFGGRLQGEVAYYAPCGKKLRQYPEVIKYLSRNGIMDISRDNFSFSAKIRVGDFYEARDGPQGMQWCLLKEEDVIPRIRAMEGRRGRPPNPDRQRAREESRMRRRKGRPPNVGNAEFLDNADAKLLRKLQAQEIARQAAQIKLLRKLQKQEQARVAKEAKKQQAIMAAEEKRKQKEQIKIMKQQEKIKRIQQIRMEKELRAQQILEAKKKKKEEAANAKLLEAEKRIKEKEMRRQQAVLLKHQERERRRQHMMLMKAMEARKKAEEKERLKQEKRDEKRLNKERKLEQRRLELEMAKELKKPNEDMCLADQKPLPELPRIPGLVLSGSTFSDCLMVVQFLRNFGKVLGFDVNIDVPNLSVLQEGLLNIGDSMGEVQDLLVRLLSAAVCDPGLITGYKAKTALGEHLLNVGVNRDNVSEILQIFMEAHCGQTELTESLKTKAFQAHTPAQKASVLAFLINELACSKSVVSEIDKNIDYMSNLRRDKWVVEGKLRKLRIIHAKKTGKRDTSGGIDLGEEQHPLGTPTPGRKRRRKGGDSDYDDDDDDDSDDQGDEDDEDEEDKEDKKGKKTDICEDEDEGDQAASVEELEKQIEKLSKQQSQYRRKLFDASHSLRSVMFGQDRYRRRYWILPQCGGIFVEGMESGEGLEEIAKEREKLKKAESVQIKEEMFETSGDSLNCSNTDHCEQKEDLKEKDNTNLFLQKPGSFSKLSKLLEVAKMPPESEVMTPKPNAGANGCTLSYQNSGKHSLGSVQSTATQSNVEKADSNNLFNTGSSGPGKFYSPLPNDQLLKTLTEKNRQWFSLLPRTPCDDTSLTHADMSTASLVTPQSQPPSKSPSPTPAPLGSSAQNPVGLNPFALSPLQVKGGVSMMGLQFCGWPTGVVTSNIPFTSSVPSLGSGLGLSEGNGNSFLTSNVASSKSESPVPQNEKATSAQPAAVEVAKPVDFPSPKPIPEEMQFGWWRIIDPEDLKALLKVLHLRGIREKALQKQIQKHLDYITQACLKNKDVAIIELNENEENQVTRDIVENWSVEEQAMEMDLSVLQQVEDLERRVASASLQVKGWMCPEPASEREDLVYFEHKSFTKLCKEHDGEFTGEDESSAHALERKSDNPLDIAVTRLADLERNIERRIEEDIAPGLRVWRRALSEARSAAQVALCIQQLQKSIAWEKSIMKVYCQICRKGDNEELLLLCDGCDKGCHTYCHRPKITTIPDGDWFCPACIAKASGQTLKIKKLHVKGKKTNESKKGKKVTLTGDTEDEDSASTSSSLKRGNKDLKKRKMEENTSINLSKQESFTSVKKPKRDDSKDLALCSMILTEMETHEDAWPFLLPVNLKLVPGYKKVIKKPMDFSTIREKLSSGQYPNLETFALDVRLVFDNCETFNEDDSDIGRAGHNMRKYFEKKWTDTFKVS
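AlphaScreen displacement: compounds (up to 110uM) incubated 30 min at room temperature with a preformed 50 nM BAZ2B/50 nM biotinylated H3K14Ac peptide complex in PBS pH 7.4 with Tween-20. Donor and acceptor beads at 10 ug/mL final added, 20 min light-protected before reading.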
PI5P4Ka inh: inhibitors of human PI5P4K alpha; PI5P4Kalpha enzyme, ADP-Glo luminescence, 60 min; hits give low values; 1.2% of 330,000 active; max response, %; P48426; active = max response of -50% or lower; inconclusive = between -30% and -50%; inactive = -30% or higher; also: value at the top dose of about 77 µM; % is scaled to controls: 0 for no effect and ±100 for the full control effect
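PI5P4Kalpha ADP-Glo assay; 5 microM ATP final; 60 min RT reaction; HEPES pH 7.4/EGTA/CHAPS, 5% DMSO; controls lacking substrate or enzyme; luminescent end-point.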
PLK1 PBD inh: inhibitors of human PLK1 polo-box domain binding; P53350; Plk1 PBD binding of FITC phosphopeptide, fluorescence polarization; Potency, µM, for the others: max response, negative = inhibition, usual class: inhibitors; 2.8% of 360,000 active; AID 720504; also: potency is read from the fitted curve at half-maximal effect; series mostly up to about 57 µM; % is scaled to controls: 0 for no effect and ±100 for the full control effect; nearly all actives have a fitted effect of over 65% in size
JMJD2A Tudor inh: blocks the human JMJD2A Tudor domain. Potency, µM (top dose mostly 114 µM), for the others: top-dose activity change, negative = inhibition, hits mostly inhibitors. AID 504339. AlphaScreen JMJD2A-Tudor / H3K4me3 peptide binding. 4.4% of 390,000 active. O75164; also: potency is read from the fitted curve at half-maximal effect; % is scaled to controls: 0 for no effect and ±100 for the full control effect; nearly all actives have a fitted effect of over 50% in size
HP1b chromo inh: inhibitors of HP1-beta chromodomain binding to methylated histone tails. P83916. AlphaScreen HP1-beta / biotin-H3K9me3 peptide binding. Potency, µM (series often up to 114 µM), for inactives: at the top dose activity change, negative = inhibition, actives largely listed as inhibitors. 0.56% of 390,000 active; also: potency is read from the fitted curve at half-maximal effect; nearly all actives have a fitted effect of over 70% in size
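HP1-beta protein (50 nM final) preincubated 30 min at room temperature with biotinylated H3(1-18)K9me3 peptide (50 nM) in PBS pH 7.4, 0.01% Tween-20, then compound added for 30 min. AlphaScreen streptavidin donor/nickel chelate acceptor beads (10 ug/mL final), 30 min dark, luminescence read.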
JMJD2E inh-1: inhibitors of human JMJD2E demethylase, 8HQ series round 1. 89% of 130 active. Potency, µM (top dose mostly 57 µM), for inactives: at the highest dose activity, negative = inhibition, usual class: inhibitors. AID 493212. JMJD2E demethylase, FDH-coupled NADH fluorescence. shares compounds with BAZ2B block
JMJD2E inh-2: JMJD2E (human) demethylase inhibition, confirmation. Potency, µM (series often up to 56.8 µM), for the others: at the highest dose activity change, negative = inhibition, usual class: inhibitors. shares compounds with JMJD2A Tudor inh. Recombinant JMJD2E, FDH-coupled NADH fluorescence (FDH is formaldehyde dehydrogenase). 93% of 140 active. AID 2677
FDH inh: FDH (Pseudomonas putida) inhibition counter-screen. shares compounds with JMJD2A Tudor inh. FDH enzyme assay, NADH fluorescence kinetic. Potency, µM (highest dose often 56.7 µM), inactives show at the top dose activity, negative = inhibition, actives largely listed as inhibitors. 10% of 140 active
JMJD2E MALDI inh: inhibitors of human JMJD2E demethylase; shares compounds with JMJD2A Tudor inh; recombinant JMJD2E demethylation, MALDI-TOF-MS; Potency, µM, usual class: inhibitors; 90% of 45 active;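 active = compounds whose IC50 for blocking JMJD2E demethylation is below 100 µM; inconclusive = dose dependent effect but IC50 above 100 µM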
Active calls of the source: *; ? = inconclusive; . = no result shown; [ ] = dose if it differs, or a comment. A selection: hits, their analogues and other compounds. The true share with any hit is near 12%. Unless noted, calls follow the shape of the dose curve; as a rule, active = well fitted curve in the direction sought with a large enough effect; inconclusive = small, poorly fitted or top-dose-only effect, or another doubt; inactive = no such curve, though single readings can be large; an effect the other way counts as inactive or inconclusive.

SMILES | G9a block | BAZ2B block | PI5P4Ka inh | PLK1 PBD inh | JMJD2A Tudor inh | HP1b chromo inh | JMJD2E inh-1 | JMJD2E inh-2 | FDH inh | others
O=S(=O)(Nc1ccccc1)c1ccc(O)c2ncccc12 | . | . | . | . | . | . | 9.1µM* | 9.1µM* | -27%
C=CCOc1cccc(C2C(C(=O)c3ccco3)=C(O)C(=O)N2Cc2ccncc2)c1 (stereo not drawn) | ? | -28% | 3 | 2% | -6% | 53% | . | . | .
Oc1cc(NCCc2cccnc2)cc2cccnc12 | -47%[12.7 µM] | 5.6µM* | . | . | 40µM* | 54% | 32µM* | 32µM* | -27% | JMJD2E MALDI inh=?
O=S(=O)(c1ccc(O)c2ncccc12)N1CCCCC1 | . | . | . | . | . | . | 18µM* | 18µM* | -36%
CN(Cc1c(C(=O)N/N=C/c2ccc(O)cc2)nnn1-c1nonc1N)C1CCCCC1 | . | -6% | 1 | -6% | -15% | 23% | . | . | .
Oc1ccc(CNc2ccc(C(F)(F)F)cc2F)c2cccnc12 | . | . | . | . | 50µM* | . | 2.2µM* | 2.2µM* | -18% | JMJD2E MALDI inh=20*
Cc1cc(N2C(=O)c3ccccc3C2=O)no1 | . | . | . | . | -11% | . | . | . | .
Oc1cc(Nc2ccncc2)cc2cccnc12 | -27%[12.7 µM] | 4µM* | . | . | 20µM* | 41% | 25µM* | 25µM* | -9% | JMJD2E MALDI inh=20*
O=S(=O)(Nc1ccccc1F)c1ccc(O)c2ncccc12 | . | . | . | . | . | . | 29µM* | 13µM* | -36%
O=C(O)c1cc(Br)c(O)c2ncccc12 | . | . | . | . | . | . | 0.0073µM* | ? | -18%
Oc1ccc(COC2CCCC2)c2cccnc12 | -31%[12.7 µM] | 13µM* | . | . | . | . | 6.3µM* | 6.3µM* | -9%
Cc1ccc(-c2cn3nc(N4CCCC(C(=O)Nc5ccc(F)cc5)C4)sc3n2)cc1 (stereo not drawn) | -9%[59 µM] | -16% | . | . | -26% | 6% | . | . | .
O=C(N[C@@H](Cc1ccccc1)C(=O)N[C@@H](Cc1ccccc1)C(=O)O)OCc1ccccc1 | 23%[2.33 µM] | 11% | -3 | -4% | -19% | 71% | . | . | .
COc1ccc(S(=O)(=O)N2CCOCC2)cc1C(=O)NCC(c1ccccc1)c1ccccc1 | . | . | 2 | 4% | -2% | 23% | . | . | .
Cc1[nH]c2ccccc2c1/C=N/NC(=O)c1cccc(F)c1 | . | -14% | 1 | -16% | -27% | 23% | . | . | .
CC1CN(C(=O)COC(=O)CSc2ccc(C(N)=O)cc2[N+](=O)[O-])CC(C)O1 (stereo not drawn) | -46% | -23% | 1 | -2% | -1% | 11% | . | . | .
O=C(O)c1cccc2c1C(=O)c1cc([N+](=O)[O-])cc([N+](=O)[O-])c1-2 | . | . | -6 | ? | . | . | . | . | .
Cc1ccc(NCc2ccc(O)c3ncccc23)c(F)c1 | . | . | . | . | 18µM* | . | 0.71µM* | 8.1µM* | -9% | JMJD2E MALDI inh=11*
O=S(=O)(NCc1ccccc1)c1ccc(O)c2ncccc12 | . | . | . | . | . | . | 32µM* | 23µM* | -36%
Oc1cc(Nc2cccnc2)cc2cccnc12 | -1%[12.7 µM] | 7.9µM* | . | . | 45µM* | 44% | 32µM* | 32µM* | -18% | JMJD2E MALDI inh=30*
Oc1ccc(COc2cccc3ccccc23)c2cccnc12 | ? | 56µM* | . | . | . | . | 10µM* | 10µM* | -18%
O=C(N/N=C/c1ccc(-n2ccnc2)cc1)c1cccs1 | 75% | -17% | 1 | -10% | -23% | 22% | . | . | .
CC(=O)Nc1ccc(-n2cnnn2)cc1 | -5%[59 µM] | 3% | . | -4% | -11% | 18% | . | . | .

From PubChem
